# Data taken from PubChem BioAssay (NCI).
# The panel holds about 83,000 compounds, 20% with a hit somewhere; the sample as a whole holds those more often.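 Cells were grown in 96-well plates and exposed to the test compound at a single concentration for 48 hours; results are reported as percent growth, with values below 10 considered active.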 A number with no mark means an inactive call. Activity calls are given as the source filed them.
# System: SK-MEL-28 melanoma
# Assay: NCI-60 one-dose screen, 48 h (100 = growth as untreated, 0 = no growth, -100 = all killed)
# Settings: 10 µM unless noted
row,SMILES,growth
1,CN1CC=C(c2cc(NC(=O)Nc3ccc(Oc4ccnc(NC(=O)C5CC5)c4)c(F)c3)cc(C(F)(F)F)c2)CC1,-1.25% (active)
2,COc1ccc(C(=O)c2cc(OC)c(C)c(OC)c2)cc1OC(=O)CCl,49.5%
3,NC(=O)C(O)(c1ccccc1)c1ccccc1,112%
4,CCOC(=O)C(=Cc1c(-c2ccccc2)[nH]c2ccccc12)C(=O)OCC,62.5%
5,C=C(C)[C@@H]1CC[C@]2(C(=O)OCCCC[P+](c3ccccc3)(c3ccccc3)c3ccccc3)CC[C@]3(C)[C@H](CC[C@@H]4[C@@]5(C)CC[C@H](OC(=O)C(Cl)Cl)C(C)(C)[C@@H]5CC[C@]43C)[C@@H]12,-63.4% (active)
6,CC(=O)Nc1ccc2c(c1)Cc1cc(F)ccc1-2,117%
7,Cc1nccc2c3ccc(OCc4cn(-c5ccccc5)nn4)cc3n(CCCc3ccccc3)c12,99%
8,N#Cc1c(NC(=O)c2cccs2)[n+]([O-])c2cc(C(F)(F)F)ccc2[n+]1[O-],120%
9,O=C(Nc1ccccc1)NS(=O)(=O)c1c[nH]c(=S)[nH]c1=O,116%
10,O=C(CSC(=S)N1CCCCC1)Nc1ccccc1,104%
11,COc1ccccc1-c1ccc2nc(NC(=O)Nc3cc(C(F)(F)F)cc(C(F)(F)F)c3)sc2c1,31.1%
12,Cc1cc(Cl)cc(CN(Cc2ccccc2)Cc2c(O)ccc3ccccc23)c1O,113%
13,Cn1cc(-c2ccc3c(c2)ncn3-c2ccc(CC(=O)Nc3cc(C(C)(C)C)on3)cc2)cn1,48.5%
14,COc1ccc2nc(-c3ccc(Cl)cc3)cc(C(=O)N3N=C(c4ccc(N)cc4)CC3c3ccccc3)c2c1 (configuration not stated),61.7%
15,COc1cc(C(=O)Nc2cc(O)c(C/C=C(\C)CCC=C(C)C)c(O)c2)cc2c1O[C@]1(C)CC[C@@H](O)C(C)(C)[C@H]1C2,25.8%
16,C=C(C)[C@@H]1CC[C@]2(C(=O)NCCCO)CC[C@]3(C)[C@H](CC[C@@H]4[C@@]5(C)CCCNC(C)(C)[C@@H]5CC[C@]43C)[C@@H]12,51.3%
17,Nc1ccc2c(c1)C(=O)C(=O)c1c-2nc2ccccn12,-28.9% (active)
18,CC(C)NS(=O)(=O)c1cccc(-c2ccc3c(=O)n(CCCN)c4c(c3c2)C(=O)c2ccccc2-4)c1,110%
19,CCSc1nc(Cl)c(C#N)c(-c2ccc(F)cc2)n1,101%

row,SMILES,growth
1,COc1ccc(-c2[nH]c3ccc(OC)cc3c2C=C(C#N)C#N)cc1,54.2%
2,OCCNc1nc(NCCO)nc(Nc2ccc(C3=NN(c4cc(Cl)cc(Cl)c4)C(c4ccccc4)C3)cc2)n1 (configuration not stated),49.9%
3,COc1ccc2[nH]c(=O)c(/C=C/C(=O)c3ccccc3OC)cc2c1,50.5%
4,CC(=O)Nc1nc2c(c(N)c1C#N)C(c1cccc(Cl)c1)C1=C(CCCC1=O)N2c1sc2c(c1C#N)CCCC2 (configuration not stated),82.4%
5,C#C[C@@]1(O)[C@@H](CO)O[C@@H](n2cnc3c(-c4ccccc4)ncnc32)[C@@H]1O,111%
6,COc1cc(-c2cn(-c3ccc(Cl)c(Cl)c3)c(=O)[nH]2)cc(OC)c1OC,110%
7,Nc1ccc(C2=NN(C(=O)c3cc(-c4ccc(Cl)cc4)nc4ccccc34)C(c3ccccc3)C2)cc1 (configuration not stated),58.8%
8,Cc1c(Cl)cccc1NC(=O)c1sc2nc3c(cc2c1N)COCC3,58.6%
9,CC1CCN(CCCCCOc2ccc3oc4ccccc4c(=O)c3c2)CC1,87.7%
10,O=S(=O)(Nc1nccs1)c1ccc(Nc2nc(-c3ccncc3)cs2)cc1,109%
11,N#Cc1c(-c2ccc(F)cc2)nc(N/N=C/c2cccc(O)c2)nc1N1CCOCC1,99%
12,COc1cc(-c2csc(NC(=O)Nc3cc(Cl)cc(Cl)c3)n2)cc(OC)c1OC,30.6%
13,COc1ccc(C(=O)c2cc(F)c(F)c(OC)c2F)cc1OC(=O)CCl,57.9%
14,Cc1c(Cl)cccc1NC(=O)c1sc2nc3c(cc2c1N)CCCCCC3,58.7%
15,C#C[C@@]1(O)[C@@H](CO)O[C@@H](n2cc(-c3ccco3)c3c(N)ncnc32)[C@@H]1O,93.2%
16,COc1cc(/C=C/C(=O)c2ccc(NC(=O)CSc3nnc(-c4cc(OC)c(OC)c(OC)c4)n3-c3ccccc3)cc2)cc(OC)c1OC,33.3%
17,COc1ccccc1C(=O)/C=C/c1cc2cccc(OC)c2[nH]c1=O,2.94% (active)
18,CN1C(=O)c2cc(Cl)nc3c(NC(=O)c4cccc(Cl)c4)c(Cl)c(NC(=O)c4cccc(Cl)c4)c1c23,-32.2% (active)
